This is a sample that favours compounds with a hit; in the whole collection about 3% have one here.
15-hLO-2 inh: qHTS Assay for Inhibitors of 15-hLO-2 (15-human lipoxygenase 2); Polyunsaturated fatty acid lipoxygenase ALOX15B (Homo sapiens), O15296; purified 15hLO-2, xylenol orange hydroperoxide absorbance; Potency, µM (top dose mostly 57.1 µM), for inactives: at the top dose activity change, negative = inhibition, usual class: inhibitors; hit rate 0.56% among 110,000; AID 881, 2007; further: potency means the concentration at half of the fitted maximal effect; nearly all actives have a fitted effect of over 60% in size
Target sequence (O15296 whole entry, looked up): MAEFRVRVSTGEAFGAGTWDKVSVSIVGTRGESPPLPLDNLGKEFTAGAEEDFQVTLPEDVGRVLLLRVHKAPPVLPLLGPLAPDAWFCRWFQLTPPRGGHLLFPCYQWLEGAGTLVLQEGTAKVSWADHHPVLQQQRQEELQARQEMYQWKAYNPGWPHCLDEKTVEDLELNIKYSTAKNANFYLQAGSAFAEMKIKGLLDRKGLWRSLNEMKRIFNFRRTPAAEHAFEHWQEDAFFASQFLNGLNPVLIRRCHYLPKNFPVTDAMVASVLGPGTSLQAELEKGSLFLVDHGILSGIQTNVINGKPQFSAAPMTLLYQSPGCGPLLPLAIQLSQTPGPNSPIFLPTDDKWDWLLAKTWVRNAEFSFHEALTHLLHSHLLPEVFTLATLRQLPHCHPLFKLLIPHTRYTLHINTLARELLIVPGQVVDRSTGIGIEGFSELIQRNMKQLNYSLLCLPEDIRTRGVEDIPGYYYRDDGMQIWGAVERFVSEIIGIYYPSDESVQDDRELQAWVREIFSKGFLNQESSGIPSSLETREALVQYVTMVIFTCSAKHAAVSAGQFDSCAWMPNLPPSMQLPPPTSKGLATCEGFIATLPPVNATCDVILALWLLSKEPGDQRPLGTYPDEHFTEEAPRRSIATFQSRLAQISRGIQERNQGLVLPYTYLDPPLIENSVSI
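Enzyme 50 nM, AA 45 uM, 25 mM Hepes pH 7.5 + 0.01% Triton X-100; cpd preinc 15 min RT, rxn 90 min RT; stop/detect with 200 uM XO + 300 uM Fe(II) in 50 mM H2SO4, 30 min; A573/A405.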
PNC inhibitor: High Content Assay for Compounds that inhibit the Assembly of the Perinucleolar Compartment | PC3M PTB-GFP, PNC prevalence imaging, 16 h; stronger effect = lower value | activity change (PNC), negative = inhibition, % at 10 µM | hit rate 3.1% among 140,000 | AID 2417, 2010;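 active means readout at or below -70, meaning at least 70% loss of cells showing the perinucleolar compartment, a nuclear body marking cancer cells; inconclusive means readout between -30 and a set limit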;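 further: plate controls were DMSO wells for no effect and camptothecin positive control wells for full effect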
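Compounds are pinned in duplicate onto adhered PC3M cells stably expressing GFP-tagged PTB and incubated 16 h at 37 C. Cells are then fixed, nuclei stained with Hoechst, and PNC-positive cells counted.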
12-hLO inh: qHTS Assay for Inhibitors of 12-hLO (12-human lipoxygenase) | Polyunsaturated fatty acid lipoxygenase ALOX12 (Homo sapiens), P18054 | purified 12-hLO, xylenol orange hydroperoxide absorbance | Potency, µM (doses to about 57.1 µM), for the others: at the highest dose activity change, negative = inhibition, most hits filed as inhibitors | hit rate 0.12% among 150,000; further: potency means the concentration at half of the fitted maximal effect; nearly all actives have a fitted effect of over 55% in size
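Lipoxygenase turnover measured by absorbance at 573 and 405 nm after Fe-XO development. Human 12hLO 150 nM, arachidonate 40 uM, pH 7.0 Hepes buffer with detergent; 15 min compound preincubation, 30 min reaction.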
IMPase cell inh: qHTS Assay for Identifying the Cell-Membrane Permeable IMPase Inhibitors | Inositol monophosphatase 1 (Rattus norvegicus), P97697 | CHO-M1 cells, IP1 accumulation, HTRF TR-FRET ratio | inhibition (IP1 accumulation), % at 46.1 µM | 120,000 tested, under 10 active | AID 901, 2007; active means well fitted curve in the direction sought with a large enough effect in the signal ratio, not every such curve was filed as active; inconclusive means small, poorly fitted or top-dose-only effect, or a change in a side signal; inactive means no such curve, though single readings can be large or run the other way; the % refers to the signal ratio;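 further: cells stimulated with carbachol in lithium chloride buffer; plate controls were DMSO basal wells for no effect and reference inhibitor wells for full effect; higher means more IMPase inhibition seen as more IP1 and lower FRET ratio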
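Cellular IMPase inhibition is scored as a rise in cytosolic IP1, detected by competitive TR-FRET between d2-labelled IP1 and a europium anti-IP1 antibody. M1-expressing CHO cells were stimulated with carbachol for 30 min at 37C, with lithium (50 mM LiCl) present in the buffer.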
Active calls of the source: *; ? = inconclusive; / = no result shown; [ ] = dose if it differs, or a comment. Unless noted, the call rests on the fitted dose curve; in most records, active means well fitted curve in the direction sought with a large enough effect; inconclusive means small, poorly fitted or top-dose-only effect, or another doubt; inactive means no such curve, though single readings can be large; an effect the other way counts as inactive or inconclusive. Unless noted, on the % scale 0 is the no-effect control and ±100 the full control effect.

SMILES	15-hLO-2 inh	PNC inhibitor	12-hLO inh	IMPase cell inh
N#Cc1c(NC(=O)CSc2nc(N)cc(=O)[nH]2)sc2c1CCCCCC2	-18%	-27	-2%	1
O=C(Nc1ccc(Oc2ccccc2)cc1)C1CCN(S(=O)(=O)c2ccccc2)CC1	/	/	/	9
O=C(c1ccc(C(=O)N2CCCc3ccccc32)nc1)N1CCCc2ccccc21	4%	-100*	-3%	-2
CC1CC2C3CCC4=CC(=O)C=C[C@@]4(C)[C@]3(F)C(O)C[C@]2(C)[C@]1(O)C(=O)COP(=O)(O)O (some centres not stated)	-7%	/	1%	/
COc1cccc(N/C(SCc2ccccc2Cl)=C(/C#N)C(=O)NCc2cccs2)c1	/	-125*	3%	/
N#CC(C#N)=C1C=C2C=C(N3CCCCC3)CCC2CC1 (configuration not stated)	/	-118*	0%	/
O=C(CSc1nc(O)c(C/C=C/c2ccccc2)c(=O)[nH]1)Nc1cccc(F)c1	/	/	/	-4
C=CCn1c(COc2ccc(Cl)cc2)nnc1SCC(=O)Nc1ccc(S(N)(=O)=O)cc1	/	-114*	-20%	/
COC(=O)N1CCN(c2ccc(Cl)c(Cl)c2)CC1	6%	-102*	-12%	7
CCCS(=O)(=O)C(=C(Nc1ccccc1)Nc1ccccc1)S(=O)(=O)CCC	-1%	?	6%	-9
O=C(/C=N/O)NCc1cccnc1	-11%	?	-1%	3
O=C1C=C(NCCN2CCOCC2)C(=O)c2cnccc21	/	-82*	-7%	/
CCOC(=O)N1CCC(N2C(=O)c3ccccc3C2Nc2ccccc2C)CC1 (configuration not stated)	-1%	?	-8%	-2
COc1cccc(C2CC(c3c(F)cccc3Cl)n3nc(N)nc3N2)c1 (configuration not stated)	/	-110*	2%	13
CCOc1ccccc1C1C(C#N)=C(N)Oc2cc(N)ccc21 (configuration not stated)	-9%	?	-2%	2
Cc1cccc(N2CCN(S(=O)(=O)c3ccc4oc(=O)c5ncn(C)c5c4c3)CC2)c1C	/	/	/	-8
Nc1nccs1	-7%	/	6%	/
CCOc1cc(N2CCOCC2)c(OCC)cc1NC(=O)Cc1ccc(OC)c(OC)c1	-8%	-124*	-8%	2
CCOC(=O)C1CCCN(C(=O)Cc2ccc(C)cc2)C1 (configuration not stated)	7%	?	1%	-10
CCOC(=O)Nc1nnc(-c2ccccc2OC)s1	/	-119*	0%	1
COc1cnc(SCc2c(Cl)cccc2Cl)nc1Cl	3%	13	2%	0
CCCc1ccc(/C=C2\C(=O)c3ccccc3C(O)=C2C(=O)OCC)cc1	6.3µM*	?	-22%	9
O=C(CCn1nc(-c2ccccc2)ccc1=O)N1CCN(c2ccccn2)CC1	-5%	32	1%	2
CC(=O)N[C@@H](CSC(=O)[C@]1([C@@H](O)C(C)C)NC(=O)[C@H](C)[C@@H]1O)C(=O)O	-4%[0.0915 µM]	/	-1%[0.00818 µM]	/
O=c1cc(CNc2ccc(Br)cc2)nc2sccn12	/	-21	-4%	/
SMILES	15-hLO-2 inh	PNC inhibitor	12-hLO inh	IMPase cell inh
Cc1c(NC(=O)CSc2nnc3c4ccccc4n(CCc4ccccc4)c3n2)c(=O)n(-c2ccccc2)n1C	-4%	-90*	3%	-1
O=C(N/N=C/c1ccc2c(c1)OCO2)c1cc(-c2ccc(F)cc2)nc2ccccc12	/	-96*	2%	/
CCCCc1cc2c(cn1)=C(OC(=O)c1ccc(Cl)nc1)C(C)(OC(=O)CC)C(=O)C=2 (configuration not stated)	/	/	-2%[11.4 µM]	/
CN(C)c1ccc(C(=O)c2ccc(N(C)C)c3ccccc23)cc1	/	-103*	-3%	0
COc1ccc(OC)c2sc(NC(=O)CCSc3ccccc3)nc12	8%	-88*	-3%	18
Cc1ccc(S(=O)(=O)NNC(=O)c2sccc2-n2cccc2)cc1	/	?	-9%	0
COc1ccc(C2NC(=S)NC(C)=C2C(=O)c2ccccc2)cc1OC (configuration not stated)	/	-86*	-5%	6
O=S(=O)(NNc1ccc(Cl)nn1)c1ccc(F)cc1	/	-88*	-4%	/
O=S(=O)(c1ccc(Cl)cc1)N1c2ccccc2Oc2nc3ccccc3nc21	/	-24	-3%	7
CCC1CCc2c(sc(NC(=O)C3c4ccccc4Oc4ccccc43)c2C(N)=O)C1 (configuration not stated)	/	-95*	-4%	-5
CC(C)(C)C(=O)NC(c1ccc(Cl)cc1)[C@]1(C)C[C@H]1C1CCCCC1 (some centres not stated)	12%	/	-1%	/
C=C1CC[C@H](O)C/C1=C/C=C1\CCC[C@]2(C)[C@@H]([C@H](C)CCCC(C)(C)O)CC[C@@H]12	/	/	1%	/
N#CC1=C2SCN(Cc3ccco3)CN2C(=O)CC1c1c(F)cccc1Cl (configuration not stated)	?	18	-7%	-7
CCC(=O)N1CCc2cc(Br)cc(S(=O)(=O)N3CCCCCC3)c21	/	-100*	-1%	2
C[C@H](NS(=O)(=O)c1ccccc1F)C(=O)OCC(=O)N1CCc2ccccc21	-4%	-93*	-2%	-5
COCCOC(=O)C1=C(C)Nc2cc(=O)[nH]c(=O)n2C1c1cccc([N+](=O)[O-])c1 (configuration not stated)	/	-109*	-5%	/
COc1ccc(C(=O)OCCN2CCOCC2)cc1OC	1%	?	4%	8
O=C(c1cccnc1)N1CCN(c2c(Cl)cccc2[N+](=O)[O-])CC1	-18%	54	7%	3
COC(=O)/C(=C/c1cccnc1)NC(=O)c1ccccc1	/	?	1%	10
COC(=O)C1=C(C(=O)OC)[C@@H]2Nc3ccccc3[C@@]23C[C@@H](C(=O)OC)N(S(=O)(=O)c2ccc(C)cc2)C3=N1	/	/	-4%[11.4 µM]	/
O=C(COc1ccccc1)N1CCN(c2ncnc3c2cnn3-c2ccccc2)CC1	8%	-97*	6%	6
Cc1ccc2[nH]c(=O)c(CN(CCCO)S(=O)(=O)c3c(C)ccc4nsnc34)cc2c1	-1%	-80*	-2%	2
CCCCCC[C@@H]([C@H](C)O)n1cnc2c(N)ncnc21	-2%	/	-5%	3
CCOC(=O)c1ccc(NC(=S)NNC(=O)C2(C)CC2(Cl)Cl)cc1 (configuration not stated)	/	104	-3%	5
CCOc1ccc(-n2nnc3c(=O)n(C/C=C/c4ccccc4)cnc32)cc1	-2%	-89*	5%	1
COc1ccc(C(=O)Cc2ccccc2)cc1OC	/	-84*	1%	/
COc1ccc(CN2C(=O)c3cccnc3C2Nc2ccc(OC)c(Cl)c2)cc1 (configuration not stated)	8%	-5	-11%	1
